Laboratory results published in PubChem BioAssay.
Active and inactive are the calls of the source.

Columns and labels:
[1] = A549 cell viability effects, profiling panel, calcein-AM fluorescence, 48 h, basal (AID 1162); conditions: higher = more signal
[2] = adipocyte viability effects, profiling panel, cell-based, 3T3-L1 adipocytes, calcein-AM fluorescence, 48 h, basal (AID 1163); conditions: 3T3-L1 adipocytes viability, higher = more signal
[3] = HepG2 cell viability effects, profiling panel, calcein-AM fluorescence, 48 h, basal (AID 1164); conditions: higher = more signal
[4] = MM1S cell viability effects, profiling panel, calcein-AM fluorescence, 48 h, basal (AID 1165); conditions: higher = more signal;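 also: viability of MM1S multiple myeloma cells under basal unstimulated conditions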
[5] = basal RPMI8226 viability, no added stimulus, profiling panel, cell-based, calcein-AM fluorescence, 48 h, PK04 Diversity Set (AID 1166); conditions: RPMI8226 myeloma viability, higher = more signal;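 also: cells grown under basal conditions without added stimulus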
[6] = basal HepG2 mitochondrial membrane potential changes, profiling panel, cell-based, JC-1 fluorescence, 24 h, 100 nL compound (AID 1167); conditions: higher = more signal
[7] = basal 3T3-L1 adipocyte mitochondrial potential changes, profiling panel, cell-based, JC-1 fluorescence, 3T3-L1 adipocytes, 24 h, 100 nL compound (AID 1168); conditions: JC-1 mitochondrial fluorescence, higher = more signal, called active from +8 up or from −8 down
[8] = basal RPMI8226 mitochondrial membrane potential changes, profiling panel, cell-based, JC-1 fluorescence, 24 h, 100 nL compound (AID 1169); conditions: RPMI8226 myeloma, JC-1 mitochondrial potential fluorescence, higher = more signal
[9] = basal MM1S mitochondrial membrane potential changes, profiling panel, cell-based, JC-1 fluorescence, 24 h, 100 nL compound (AID 1170); conditions: higher = more signal
[10] = A549 lung cancer cell viability effects, profiling panel, resazurin fluorescence, 24 h, PK04 Diversity Set (AID 1171); conditions: higher = more signal, called active from +8 up or from −8 down
Also: test concentration not given here.

Row | SMILES | z-score [1] | z-score [2] | z-score [3] | z-score [4] | z-score [5] | z-score [6] | z-score [7] | z-score [8] | z-score [9] | z-score [10]
1 | CCOC(=O)C[C@H]1[C@H](OC(=O)c2cc3ccccc3oc2=O)[C@@H](NC(=O)c2ccc3ccccc3n2)c2cc(OCCCO)ccc2N1C(=O)c1ccc2ccccc2n1 | 0.513 | 1.27 | 0.717 | -0.255 | -0.719 | 0.082 | -0.33 (inactive) | -0.115 | 1.17 | -0.82 (inactive)
2 | O=C1C[C@@](C(=O)NCc2ccccc2)(c2ccc([N+](=O)[O-])cc2)[C@@H](c2ccc(CO)cc2I)N1C1CCCCC1 | 1.14 | 0.317 | 0.593 | -1.6 | -1.22 | 1.67 | 0.254 (inactive) | -0.572 | 0.576 | 0.75 (inactive)
3 | CCOC(=O)C[C@H]1[C@H](OC(=O)c2ccc(C(=O)c3ccccc3)cc2)[C@@H](NC(=O)C2CCCCC2)c2cc(OCCCO)ccc2N1C(=O)Cc1ccc(OC)cc1 | 0.273 | 0.628 | 0.918 | -0.4 | -0.631 | 1.06 | -0.76 (inactive) | 0.368 | -0.812 | -0.0859 (inactive)
4 | C=CCC(OC(C)=O)[C@@H]1[C@@H](N(Cc2cccc3ccccc23)C(=O)c2ccc(C)cc2)c2cc(OCCCO)ccc2N1C(=O)c1ccc2ccccc2c1 (stereo not given in full) | 0.93 | 1.08 | 2.15 | 0.577 | 0.12 | 2.37 | 0.658 (inactive) | 0.102 | -0.796 | 0.912 (inactive)
5 | CC(C)(C)OC(=O)CC[C@]1(C(=O)O)COC(c2ccc(OCCCO)cc2)=N1 | -0.0651 | -2.83 | 0.218 | -0.97 | 0.151 | -0.924 | -0.564 (inactive) | -0.812 | 0.148 | -0.135 (inactive)
6 | CN(C)C(=O)[C@]1(Cc2ccccc2N=[N+]=[N-])N=C(c2ccc(OCCCO)cc2)O[C@@H]1c1ccccc1CN=[N+]=[N-] | -0.409 | 1.01 | -0.386 | -2.39 | -3.03 | 0.38 | -0.286 (inactive) | -0.992 | -1.09 | 1.59 (inactive)
7 | C[C@@]1([C@@H](NC(=O)c2cccs2)c2ccc(-c3ccccc3)cc2)C[C@H]1C1CCCCC1 | -1.23 | 0.437 | -0.644 | -2.17 | -4.43 | -0.734 | 0.395 (inactive) | -0.843 | -1.09 | 2.26 (inactive)
8 | COC(=O)C(CC#Cc1ccc2c(c1)[C@]1(C(=O)N2)[C@H](c2ccccc2OCCO)N2[C@H](c3ccccc3)[C@H](c3ccccc3)OC(=O)[C@H]2[C@@H]1C(=O)Nc1nc2ccccc2s1)C(=O)OC | 0.689 | 1.15 | 0.755 | -3.33 | -1.74 | -2.74 | -0.00705 (inactive) | -0.905 | -0.548 | -0.203 (inactive)
9 | COc1cc(C(O)C2C=CC3C(=O)N(C)C(=O)C3N2NC(=O)OC(C)(C)C)cc(OC)c1OC (stereo not given) | -1.58 | -0.785 | -0.884 | -2.19 | -0.907 | -1.66 | -0.321 (inactive) | -0.872 | 0.415 | -0.679 (inactive)
10 | CCCCC=C[C@@H](NC(=O)CCc1ccccc1)c1ccccc1 | -2.48 | -0.346 | -3.43 | -3.31 | -4.71 | -3.88 | -0.775 (inactive) | -0.85 | -1.74 | -1.3 (inactive)
11 | CN(C)C(=O)[C@@]1(CCC(=O)OC(C)(C)C)N=C(c2ccc(OCCCO)cc2)O[C@H]1c1ccccc1N=[N+]=[N-] | 0.186 | 0.727 | -0.34 | -0.956 | 0.0691 | 1.45 | -0.371 (inactive) | -0.432 | -0.0283 | 0.966 (inactive)
12 | COCCOC(=O)N1C(=O)[C@@]2(c3cc(C#CC4(O)CCCCCC4)ccc31)[C@H](C(=O)N1CCc3cc(OC)c(OC)cc3C1)[C@H]1C(=O)O[C@H](c3ccccc3)[C@H](c3ccccc3)N1[C@@H]2c1ccccc1OCCO | 0.863 | 1.59 | 0.898 | -0.401 | -1.47 | 0.782 | 1.29 (inactive) | -0.477 | -0.952 | 0.993 (inactive)
13 | NCCCCCCNC(=O)[C@H]1C[C@H]2C(=O)N3CCC[C@H]3C(=O)N2[C@H]1c1ccc(O)cc1 | -0.194 | 1.14 | -1.01 | -0.346 | -0.707 | -0.806 | -1.34 (inactive) | 0.26 | 0.698 | -0.608 (inactive)
14 | CC(C)(C)OC(=O)CC[C@@]1(C(=O)N2CCCCC2)N=C(c2ccc(OCCCO)cc2)O[C@@H]1c1ccccc1CN=[N+]=[N-] | 0.708 | -0.125 | 1.25 | -3.47 | -0.624 | 2.12 | -0.405 (inactive) | -0.863 | -0.995 | 0.642 (inactive)
15 | O=C(NCc1ccccc1)[C@]1(Cc2ccccc2)N=C(c2ccc(OCCCO)cc2)O[C@@H]1c1ccccc1 | -2.44 | 0.709 | -1.83 | -2.57 | -4.2 | 0.683 | 0.145 (inactive) | -1.21 | -1.24 | 0.0976 (inactive)
16 | CN(C)CCCC[C@@H]1NC(=O)[C@H]2C[C@@H](C(=O)NCCCCCCNC(=O)CS)[C@@H](c3ccc(O)cc3)N2C1=O | -0.877 | 0.0215 | -1.35 | -0.245 | -1.02 | -1.45 | -0.715 (inactive) | 0.683 | 0.441 | -0.415 (inactive)
17 | COC(=O)[C@@]1(Cc2ccc(OC)cc2)[C@H]2c3cc(C(=O)N(C)C)n(Cc4cc(F)c(F)c(F)c4)c3C[C@H]2CN1C(=O)c1ccccc1 | -1.81 | 0.745 | -0.909 | -1.59 | -2.93 | 3.22 | -0.149 (inactive) | -0.863 | -0.971 | -1.48 (inactive)
18 | COc1ccc(C(=O)Nc2ccc3c(c2)[C@]2(O[C@@H](CCO)[C@H]([Si](C)(C)c4ccc(OC)cc4)[C@H]2C)C(=O)N3Cc2ccccc2)cc1 | -1.34 | 1.39 | -2.56 | -2.64 | -2.99 | 0.00933 | -0.0069 (inactive) | -0.965 | -0.497 | -2.42 (inactive)
19 | C[C@H]1NC(=O)C([C@@H](C)OCc2ccccc2)NC(=O)[C@@]23C(=O)N[C@@H](Cc4ccccc4)C2[C@H](C)[C@@]2(C)O[C@H]2C3/C=C/CC/C=C/CNC1=O (stereo not given in full) | 0.33 | 0.221 | 0.456 | -0.728 | -1.2 | 2.67 | 0.434 (inactive) | 0.452 | 1.84 | -0.757 (inactive)
20 | COc1ccc(C(=O)Nc2ccc(CN3C(=O)[C@]4(O[C@H](CCn5cc([C@H](O)c6ccccc6)nn5)[C@@H]([Si](C)(C)c5ccc(OC)cc5)[C@@H]4C)c4ccccc43)cc2)cc1 | -0.0731 | -0.145 | -4.03 | -2.67 | -3.84 | 1.48 | 0.374 (inactive) | -1.12 | -2.36 | -1.64 (inactive)
21 | CCN(CC)c1ccc(N2CC=CC34O[C@@H]5/C=C\CCCOC(=O)C5[C@H]3C(=O)N(CCCCCO)[C@@H]4C2=O)cc1 (stereo not given in full) | 0.147 | 0.184 | 0.481 | -0.459 | -0.711 | -0.589 | -0.267 (inactive) | 0.0223 | 0.515 | 0.0257 (inactive)
22 | C=C(COC)C(=O)CC[C@H](OC(=O)c1ccccc1-c1ccccc1C(=O)O)c1ccc(OCCO)cc1 | -0.127 | 1.06 | -0.626 | -1.85 | -0.385 | -0.271 | -0.328 (inactive) | -0.463 | 0.463 | -0.276 (inactive)
23 | CC(C)CNC(=O)[C@@]1(c2ccc([N+](=O)[O-])cc2)CC(=O)N(C(C)C)[C@@H]1c1ccc(CO)cc1 | 0.264 | -0.0455 | 0.0153 | -1.07 | 0.399 | 0.621 | -0.167 (inactive) | 0.604 | -0.131 | 0.591 (inactive)
24 | COc1ccc([Si](C)(C)[C@H]2[C@H](CCO)O[C@@]3(C(=O)N(Cc4cccc(N5CCOC5=O)c4)c4ccccc43)[C@@H]2C)cc1 | -0.162 | -0.824 | -0.925 | -2.43 | -3.25 | -0.0995 | 2.01 (inactive) | -1.09 | -1.79 | -2.22 (inactive)
25 | COC(=O)[C@@]1(Cc2ccccc2)[C@H]2c3cc(C(=O)N4CCCC4)n(Cc4ccccc4)c3C[C@H]2CN1C(=O)c1ccccc1 | -1.39 | 0.988 | -0.0065 | -2.96 | -4.64 | 0.106 | -1.74 (inactive) | -0.737 | -0.777 | -3.12 (inactive)
26 | [N-]=[N+]=Nc1ccccc1[C@@H]1OC(c2ccc(OCCCO)cc2)=N[C@]1(CCS(=O)(=O)c1ccccc1)C(=O)NCc1ccccc1 | 0.282 | 0.803 | 0.82 | -0.723 | -0.185 | 0.136 | 3.88 (inactive) | -1.03 | -0.856 | -0.725 (inactive)
27 | COc1cccc(C[C@H]2C[C@@H](CO[Si](C(C)C)(C(C)C)C(C)C)N3C(=O)[C@]4(C(C)=O)O[C@]23[C@H]2C(=O)N(C)C(=O)[C@H]24)c1 | -2.16 | -0.206 | -3.45 | -2.93 | -4.26 | 1.49 | 0.207 (inactive) | -1.05 | -1.96 | -1.41 (inactive)
28 | Cc1ccccc1C(O)C1C=CC2C(=O)N(Cc3ccccc3)C(=O)C2N1n1cnnc1 (stereo not given) | -1.2 | 0.194 | -0.734 | -0.742 | 0.0991 | -0.406 | 0.525 (inactive) | -0.0549 | -0.806 | 0.0882 (inactive)
29 | C=C(/C(=C/C[C@@H](OC(C)=O)c1ccccc1OCCO)c1cnc2ccccc2c1)C(C)C | -0.0635 | 2.39 | -0.795 | -2.36 | -1.45 | 0.517 | -1.27 (inactive) | -0.0844 | 1.74 | -0.945 (inactive)
30 | Cc1ccc(S[C@]2(C(=O)NCC(C)C)CC(=O)N(C3CCCCC3)[C@@H]2c2ccc(CO)cc2I)cc1 | -0.62 | -0.395 | -0.885 | -3.28 | -3.46 | 0.752 | 0.49 (inactive) | -0.947 | 0.0655 | 1.3 (inactive)
